# Results as given in PubChem BioAssay AID485367 (National Center for Advancing Translational Sciences (NCATS), 2010).
# Among all 330,000 compounds or so, about 560 (0.17%) were called active. Roughly 1% stayed inconclusive and do not appear here. The call rests on the fitted dose curve; in most records, active means well fitted inhibition curve with a large enough effect; inconclusive means small, poorly fitted or top-dose-only effect, or effect the other way; inactive means flat fitted curve, though single readings scatter. For the sample, actives were picked, then their nearest neighbours and some compounds at random.
# Molecular target: ATP-dependent 6-phosphofructokinase (Trypanosoma brucei brucei) (UniProt O15648)
# Assay: qHTS Assay to Find Inhibitors of T. brucei phosphofructokinase; further: nearly all actives have a fitted effect of over 60% in size
# Settings: T. brucei PFK, ADP-Glo luminescence; series mostly up to 57.5 µM; activity, negative = inhibition: at the top concentration
# Description: NIH Molecular Libraries Probe Production Network [MLPCN] NIH Chemical Genomics Center [NCGC] Grant: 1 R03 MH092153-01 PI Name: Malcolm Walkinshaw, University of Edinburgh NCGC Assay Overview: Various species of the protozoan family Trypanosomatidae are responsible for a range of serious human diseases in tropical and subtropical areas of the world. […] Many of the disorders caused by trypanosomatids are fatal if left untreated, but most currently used drugs are inefficient and toxic. […] Oxidative metabolism involving the mitochondrial tricarboxylic acid cycle and oxidative phosphorylation are repressed in these parasites, and recent RNA interference (RNAi) experiments have shown that even partial depletion of certain individual glycolytic enzymes can lead to the death of cultured parasites. One such glycolytic enzyme, phosphofructokinase (PFK), catalyzes the formation of fructose-1,6-bisphosphate (F1,6BP) and ADP from fructose-6-phosphate (F6P) and ATP, and in many metabolic circumstances makes an important contribution to the control of flux through the glycolytic pathway. As a specific glycolytic target, PFK is particularly attractive as it catalyzes the first irreversible step in glycolysis, and structural and kinetic studies have shown very substantial and essential differences from corresponding host enzymes, allowing for the discovery of parasite-selective inhibitors. The goal of this screen is to find small-molecule inhibitors of T. brucei PFK using a biochemical assay that measures PFK activity as a function of ADP production. A luminescence-based assay for T. brucei PFK activity has been developed which uses luciferase to detect production of ADP. Traditional luciferase-based nucleotide detection reagents rely on ATP production as a direct substrate for the luciferase reaction; however, PFK catalyzes the transfer of a phosphate from ATP to F6P, resulting in the net depletion of ATP. To directly measure the ADP product of the PFK reaction, we used the ADP-Glo detection kit (Promega), which utilizes two separate reactions to 1) deplete all remaining uncatalyzed ATP and 2) convert all remaining ADP to ATP, which is then detected through a traditional luciferase-coupled reaction. Compounds were screened as a concentration-titration series that ranged from 57 uM to 0.7 nM.
# NCGC Assay Protocol Summary: NCGC Assay Protocol Summary: Substrate buffer was dispensed into white, solid 1536-well plates at 3uL/well in 0.1M triethanolamine (TEA) buffer, pH 8.0, containing final concentrations of 5 mM MgCl2, 0.01% Tween20, 0.5 mM fructose-6-phosphate (F6P) and 0.1mM ATP. Then, 23 nL of compounds or DMSO were delivered to each well using a pin tool. One uL T. brucei PFK (0.1M TEA, 0.01% Tween20, 0.1% bovine serum albumin (BSA) and 1.25nM PFK, final concentrations) was then dispensed, and plates were incubated at room temperature for 45 min. The luminescent detection reagent, ADP-Glo (Promega), was then added in two steps: the first reagent, ADP-Glo (which converts remaining uncatalyzed ATP), was added at 2.5uL/well and incubated for ten minutes at room temperature, and the second component, Kinase Detection reagent (which converts ADP to ATP as a substrate for luciferase-based luminescence), was added immediately after at 5uL/well, followed by one final ten minute room temperature incubation. The plates were measured on a ViewLux plate reader for luminescent signal using a clear filter with a one second exposure. The %Activity was determined from the corrected luminescence values. As no specific T. brucei PFK inhibitors have been identified in the literature, 1x (1.25nM) and 0x PFK enzyme controls (untreated) were included to normalize %Activity of identified inhibitors; 0x enzyme values corresponded to 100%Activity (full inhibition), while 1x PFK enzyme values were used to normalize 0%Activity (no inhibition). Concentration-response curves were fitted to the signals arising from the resulting luminescence. […]
# Potency means the concentration at half of the fitted maximal effect.
# Chain of ATP-dependent 6-phosphofructokinase (Trypanosoma brucei brucei) (O15648 whole entry, looked up): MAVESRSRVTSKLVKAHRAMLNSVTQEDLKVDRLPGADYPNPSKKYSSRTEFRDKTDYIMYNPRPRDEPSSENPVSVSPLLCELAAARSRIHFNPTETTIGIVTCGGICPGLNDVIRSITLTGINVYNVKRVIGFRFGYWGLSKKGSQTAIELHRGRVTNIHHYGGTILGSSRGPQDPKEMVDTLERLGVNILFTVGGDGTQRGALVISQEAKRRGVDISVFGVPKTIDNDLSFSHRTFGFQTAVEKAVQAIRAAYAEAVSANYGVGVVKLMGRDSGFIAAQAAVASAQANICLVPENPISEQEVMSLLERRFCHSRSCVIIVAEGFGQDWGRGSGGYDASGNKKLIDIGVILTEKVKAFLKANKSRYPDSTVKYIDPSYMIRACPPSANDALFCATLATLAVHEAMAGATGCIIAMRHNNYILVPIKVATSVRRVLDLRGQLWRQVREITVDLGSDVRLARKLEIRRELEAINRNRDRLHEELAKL
SMILES,"activity, negative = inhibition",Potency
CCOc1ccc(C(c2c(C)[nH][nH]c2=O)c2c(C)[nH][nH]c2=O)cc1OCC,-5.84% (inactive),–
Cc1nn(C(C)CC(=O)O)c(C)c1C (stereo not drawn),-4.85% (inactive),–
Cc1cnc(C(=O)N2CCCC(C(=O)c3ccc(C(F)(F)F)cc3)C2)cn1 (stereo not drawn),2.16% (inactive),–
Nn1c(SCC(=O)Nc2ccc3c(c2)CCC3)nnc1C1CC1,2.26% (inactive),–
Cc1ccc(-c2nn(-c3ccccc3)cc2/C=C2\SC(=S)N(CCCCCC(=O)O)C2=O)o1,–,4.78 µM (active)
O=C(COC(=O)C12CC3CC(CC(C3)C1)C2)NCc1ccco1,3.92% (inactive),–
COC(=O)c1ccc(COc2ccc(/C=C/C(=O)c3ccc(OC)c(CSCC(=O)O)c3)cc2OC)cc1,–,4.78 µM (active)
O=C(Nc1ccncc1)c1ccc([N+](=O)[O-])cc1Cl,-2.98% (inactive),–
CCCNC(=O)NC(=O)COC(=O)CC(NC(N)=O)c1ccc(Cl)cc1 (stereo not drawn),-0.0234% (inactive),–
O=C(NC(Cc1ccccc1)C(=O)N1CCCC(C(F)(F)F)C1)c1ccccc1 (stereo not drawn),1.45% (inactive),–
CC1CCC(N2CC(=O)N(Cc3ccc4c(c3)OCO4)C(c3ccc(F)cc3)C2=O)CC1 (stereo not drawn),-0.311% (inactive),–
O=C(CSc1nnc(N2CCOCC2)n1-c1cccc(F)c1)N1CCN(c2ccccn2)CC1,-1.48% (inactive),–
CC1CCC(NC(=O)CN(C)S(=O)(=O)c2ccc3c(c2)c(=O)n(C)c(=O)n3C)CC1 (stereo not drawn),0.492% (inactive),–
C/C(=N/N1CCN(Cc2cccc3ccccc23)CC1)c1cccnc1,6.89% (inactive),–
COC(=O)c1cccc(NC(=O)CN2CCC(NC(=O)c3cc(OC)c(OC)c(OC)c3)CC2)c1,0.362% (inactive),–
CCOC1CS(=O)(=O)CC1OCC (stereo not drawn),-1.39% (inactive),–
CCOC(=O)c1ccccc1NC(=O)CSc1nc2ccccc2c(=O)[nH]1,0.653% (inactive),–
Cc1ccc2c(C)c(C(=O)N(C)CCC3CCCCO3)oc2c1C (stereo not drawn),-4.76% (inactive),–
COc1ccc(NS(=O)(=O)c2ccc(C)c(C(=O)NNC(=O)c3csc(N4CCOCC4)n3)c2)cc1,-10% (inactive),–
CC(C)c1ccc(NC(=O)Cn2ncc3ccccc32)cc1,2.07% (inactive),–
Cc1nc2nc(COc3ccccc3)[nH]n2c(=O)c1C,3.97% (inactive),–
Cc1cccc(NC(=S)Nc2ccc3cn[nH]c3c2)c1,3.21% (inactive),–
CCOc1cccc(/C=N/N2C(=O)CSC2=S)c1O,–,7.57 µM (active)

SMILES,"activity, negative = inhibition",Potency
Cc1ccc(-n2c(N)c(C(=O)N3CCOCC3)sc2=S)c(C)c1,-2.32% (inactive),–
Nc1ccc(Nc2cc(O)c3ncccc3c2)cc1,-7.91% (inactive),–
CC(C)(C)NC(=O)NC(=O)COC(=O)Cc1c(F)cccc1Cl,-0.983% (inactive),–
COc1ccc(N2CCN(S(=O)(=O)c3ccc4c(c3)NC(=O)C(C)C(=O)N4)CC2)cc1 (stereo not drawn),-3.57% (inactive),–
Cc1ccc(-c2nn(-c3ccccc3)cc2C(=O)NCCCN2CCCC2=O)cc1,4.23% (inactive),–
Cc1ccnc(-n2sc3ccccc3c2=O)n1,–,7.57 µM (active)
Cc1ccccc1NC(=O)Cc1nc(COC(=O)c2cccnc2Cl)cs1,0.473% (inactive),–
Nc1ccccc1SC(C[N+](=O)[O-])c1ccccc1 (stereo not drawn),–,13.5 µM (active)
O=C(COC(=O)c1cccs1)NCc1cccs1,0.216% (inactive),–
CN1CCN(c2ccc(S(=O)(=O)N3CCOCC3)cc2NC(=O)CCc2ccccc2)CC1,1.42% (inactive),–
Cc1cc(NC(=O)COC(=O)/C=C/c2ccc(C)o2)no1,8.73% (inactive),–
COc1ccc(NC(=O)Cn2cc(C(=O)c3ccncc3)c(=O)c3cc(C)ccc32)cc1Cl,-0.896% (inactive),–
Cc1ccc(/C=C2/SC(=S)N(CCC(=O)NCCCN3CCOCC3)C2=O)cc1,2.57% (inactive),–
O=[N+]([O-])c1ccc(N2CCN(c3ccc(O)cc3)CC2)c(Cl)c1,2.76% (inactive),–
CC(C)c1ccc(N2CCN(C(=O)c3ccccc3NC(=O)/C=C(\C(=O)O)c3ccccc3)CC2)cc1,0.784% (inactive),–
C/C(=N/Nc1ccc(Cl)cc1)c1cnnc(-c2ccccc2)n1,5.32% (inactive),–
COC(=O)CN1C(=O)N/C(=C/c2ccc(OC)c(C)c2OC)C1=O,-0.685% (inactive),–
COCCOC(=O)c1c(C)oc2cc(Br)c(OCC(N)=O)cc12,-0.993% (inactive),–
CC(=O)NCc1ccc(-c2csc(NC(=O)CCCc3nc4ccccc4c(=O)[nH]3)n2)cc1,1.84% (inactive),–
CCOc1ccc(N2C(=O)CSC2=NC#N)cc1,1.09% (inactive),–
Cc1c(Cl)cccc1NC(=O)Nc1ccc(C(=O)N2CCCC2)cc1,-3.91% (inactive),–
COc1cccc(CNC(=O)C2CC(=O)N(C3CCCCCCC3)C2)c1 (stereo not drawn),1.34% (inactive),–
CCCN(CC(=O)Nc1ccc(OC)c(OC)c1)CC(=O)Nc1ccc(F)c(F)c1F,-5.89% (inactive),–

SMILES,"activity, negative = inhibition",Potency
Cc1ccc(S(=O)(=O)N2CCCCC2)cc1NC(=O)[C@@H]1CCCN1C(=O)c1cccs1,-2.04% (inactive),–
O=[N+]([O-])c1c(NCCO)cc(Sc2nc3ccccc3s2)c2nonc12,–,6.01 µM (active)
CCOc1cc(/C=N/n2cnnc2)c(Br)cc1O,-1.74% (inactive),–
COc1cccc(CNC(=O)CCC2CCCN(C(=O)c3ccc(F)c(Cl)c3)C2)c1 (stereo not drawn),-20.6% (inactive),–
N/C(=N\OC(=O)CCCC(=O)O)c1ncc(C(F)(F)F)cc1Cl,0.924% (inactive),–
C=Cn1cc[n+](CC(=O)c2ccc(OC)c(OC)c2)c1,8.02% (inactive),–
O=C(CSc1nc2ccccc2c(=O)[nH]1)Nc1nc(-c2ccc(Br)cc2)cs1,–,2.69 µM (active)
CC(C)[C@H](NC(=O)N1CCn2c1nc1ccccc12)C(=O)NCCc1ccccc1,10.6% (inactive),–
O=S(=O)(NC1CCN(S(=O)(=O)c2ccc3c(c2)OCCO3)CC1)c1c(F)cccc1F,-4.77% (inactive),–
Cc1c(C)c2ccc(OCC(=O)N3CCC(C(=O)O)CC3)c(C)c2oc1=O,-0.415% (inactive),–
O=C(CC1C(=O)NCCN1CC(c1ccccc1)c1ccccc1)NCC1CCOCC1 (stereo not drawn),-13.1% (inactive),–
CCN(CC(=O)Nc1cccc(S(=O)(=O)N2CCCCC2)c1)Cc1ccccc1,3.5% (inactive),–
O=C(NNS(=O)(=O)c1ccccc1)c1cnn(-c2ccc(Cl)cc2)c1C(F)(F)F,0.989% (inactive),–
CCN(CC)CCn1cnc2c1c(=O)n(CCOC(=O)c1cc(OC)c(OC)c(OC)c1)c(=O)n2C,0.629% (inactive),–
Nc1cc(N)nc(SCc2ccc(Cl)cc2)n1,-10.3% (inactive),–
Cc1cccc(N=C2NC(=O)CS2)c1C,1.01% (inactive),–
CCc1ccc(Nc2nnc(SCC(=O)c3ccc4c(c3)NC(=O)CO4)s2)cc1,-3.38% (inactive),–
Cn1c(=O)c([N+](=O)[O-])c(Oc2ccccc2)c2ccccc21,4.66% (inactive),–
C=CCOc1ccc(/C=C/C(=O)OCC(=O)NC2CCCCCC2)cc1,1.83% (inactive),–
C=CCOc1ccc(/C=C2\SC(=S)N(CCC(=O)O)C2=O)cc1,-6.36% (inactive),–
O=C(O)CCN=C1CCc2ccccc2N1,1.34% (inactive),–
CCCCn1c(N)c(N(Cc2ccccc2OC)C(=O)COc2cc(C)ccc2Cl)c(=O)[nH]c1=O,24.8% (inactive),–
